The list is not random: actives were taken first. Their share in the collection is about 1.4%.
EPAC1 antagonist = blocks human EPAC1 exchange factor; 360,000 compounds, 0.14% hits; EPAC1 GEF assay, Rap1b-BODIPY-GDP exchange fluorescence; O95398; AID 720709; Potency, µM (highest dose often 115 µM), for the others: at the highest dose activity change, negative = inhibition, usual class: inhibitors;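 note: potency is the fitted concentration of half-maximal effect; plate controls were vehicle for no effect and positive control for full effect; nearly all actives have a fitted effect of over 50% in size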
EPAC1 agonist = EPAC1 (human) agonism | Potency, µM (titrated, usually from 154 µM), for inactives: top-dose activation, usual class: activators | 360,000 compounds, 0.073% hits | EPAC1 agonist qHTS, biochemical assay; response scale: 100% = response to 6.5 mM cAMP; note: potency is the fitted concentration of half-maximal effect; nearly all actives have a fitted effect of over 60% in size
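EPAC1 100 nM, Rap1B–BODIPY-GDP 250 nM, unlabeled GDP 50 uM; compound titration; 5 min RT; kinetic read ex480/em540 at 5-min intervals ×30 min; data normalized to 6.5 mM cAMP agonist control.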
KCNH2 WT inh = blocks the wildtype human KCNH2 potassium channel; U2OS, BacMam KCNH2, thallium flux FluxOr; active compounds read low; 340,000 compounds, 0.37% hits; Q12809; activity change, % at 1.84 µM;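 active = maximum activity change below -70%; inconclusive = maximum activity change between -70% and -50%; inactive = maximum activity change above -50%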; note: % is set by controls: 0 for no effect and ±100 for the full control effect
Target sequence (Q12809 whole entry, looked up): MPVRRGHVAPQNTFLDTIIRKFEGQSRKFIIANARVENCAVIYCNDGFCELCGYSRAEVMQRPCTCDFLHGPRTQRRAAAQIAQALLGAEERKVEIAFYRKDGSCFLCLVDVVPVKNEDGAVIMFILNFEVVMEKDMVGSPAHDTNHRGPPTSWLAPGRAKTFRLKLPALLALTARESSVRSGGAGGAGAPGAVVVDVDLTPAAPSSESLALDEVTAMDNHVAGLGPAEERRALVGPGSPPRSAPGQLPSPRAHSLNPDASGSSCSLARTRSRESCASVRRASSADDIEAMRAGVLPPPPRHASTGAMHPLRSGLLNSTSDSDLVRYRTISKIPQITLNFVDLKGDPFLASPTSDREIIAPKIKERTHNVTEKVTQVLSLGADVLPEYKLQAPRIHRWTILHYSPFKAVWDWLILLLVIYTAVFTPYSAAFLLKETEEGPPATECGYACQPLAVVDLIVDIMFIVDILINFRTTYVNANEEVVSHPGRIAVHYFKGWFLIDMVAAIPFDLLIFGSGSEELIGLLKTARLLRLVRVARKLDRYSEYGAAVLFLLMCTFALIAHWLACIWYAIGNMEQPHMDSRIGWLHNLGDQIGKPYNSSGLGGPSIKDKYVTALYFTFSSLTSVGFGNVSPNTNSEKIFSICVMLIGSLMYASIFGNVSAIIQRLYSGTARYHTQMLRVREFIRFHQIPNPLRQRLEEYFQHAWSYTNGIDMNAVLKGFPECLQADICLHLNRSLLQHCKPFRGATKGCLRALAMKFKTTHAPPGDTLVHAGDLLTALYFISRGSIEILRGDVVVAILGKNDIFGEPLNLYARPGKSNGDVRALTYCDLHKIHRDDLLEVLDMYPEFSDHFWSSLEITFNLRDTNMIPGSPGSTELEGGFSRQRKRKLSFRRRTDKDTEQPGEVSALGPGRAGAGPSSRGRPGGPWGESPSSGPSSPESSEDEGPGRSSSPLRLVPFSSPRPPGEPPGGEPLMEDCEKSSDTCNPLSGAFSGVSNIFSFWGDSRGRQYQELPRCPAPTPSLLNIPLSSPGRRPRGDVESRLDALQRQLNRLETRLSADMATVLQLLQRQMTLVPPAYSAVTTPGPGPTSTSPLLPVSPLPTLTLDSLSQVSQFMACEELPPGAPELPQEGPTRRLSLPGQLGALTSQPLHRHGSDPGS
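U2OS cells transduced with wild-type KCNH2 virus are loaded with FluxOr dye for 45 min, and thallium flux is measured in kinetic reads before and after stimulation buffer. Rate constants are normalized to DMSO controls.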
KCNH2 3.1 inh = inhibitors of human KCNH2 3.1 potassium channel isoform; 340,000 compounds, 0.95% hits; activity change, % (tested at about 1.8 µM); U2OS KCNH2 3.1, thallium flux FluxOr; active compounds read low;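 active = maximum activity change below -70%; inconclusive = maximum activity change from -70% to -50%; inactive = maximum activity change above -50%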;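 note: thallium influx rate constant from kinetic fluorescence after stimulation buffer; % is set by controls: 0 for no effect and ±100 for the full control effect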
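Virally transduced U2OS (3.1 isoform, 4 h infection in dark at RT) → overnight 37 C → FluxOr + Red40 in HBSS/HEPES, 45 min → stimulation buffer, 2 min kinetic read → rate constant vs DMSO controls.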
EPAC2 antag = EPAC2 (human) antagonism. EPAC2 GEF exchange of Rap1B-BODIPY-GDP, fluorescence. Potency, µM (top dose mostly 114 µM), for inactives: at the highest dose activity, negative = inhibition, usual class: inhibitors. 360,000 compounds, 0.18% hits; note: potency is the fitted concentration of half-maximal effect; % is set by controls: 0 for no effect and ±100 for the full control effect; nearly all actives have a fitted effect of over 45% in size
EPAC2 agonist = EPAC2 (human) agonism | Potency, µM (top dose mostly 154 µM), for inactives: at the top dose activation, hits mostly activators | 360,000 compounds, 0.079% hits | EPAC2 activation, biochemical qHTS; response scale: 100% = 6.5 mM cAMP response; note: potency is the fitted concentration of half-maximal effect; nearly all actives have a fitted effect of over 50% in size
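In this primary screen, activation is scored as increased exchange of BODIPY-GDP from Rap1B by 100 nM EPAC2, with 50 uM GDP as competitor. Signal is normalized to the 6.5 mM cAMP agonist control.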
* hit, by the source's call; ? = inconclusive; · = no result shown. Unless noted, calls come from the whole dose curve; as a rule, active = well fitted curve in the direction sought with a large enough effect; inconclusive = small, poorly fitted or top-dose-only effect, or another doubt; inactive = no such curve, though single readings can be large; an effect the other way counts as inactive or inconclusive.

SMILES | EPAC1 antagonist | EPAC1 agonist | KCNH2 WT inh | KCNH2 3.1 inh | EPAC2 antag | EPAC2 agonist
Cc1cc(C)n2nc(SCc3ccccc3C(=O)O)nc2n1 | 4% | -4% | -144* | -191* | 3% | 12%
C[C@H]1[C@@H](Cc2cc(Cl)cc(Cl)c2)N(c2ccccc2)c2ccccc2CN1Cc1ccccc1 | -17% | -2% | · | · | -15% | 5%
CCn1c(NCc2cc(Br)ccc2NS(=O)(=O)c2ccc(C)cc2)nc2ccccc21 | -5% | 2% | 5 | -82* | 3% | 3%
COc1ccccc1/C=C/C=N/NC(=O)c1ccc(=O)n(C)c1 | 2% | 0% | -8 | -93* | -9% | -7%
O=C(c1ccccc1)c1ccc(O)cc1O | 107% | 100µM* | 17 | -3 | 96% | 100µM*
CCCN1C(=O)c2ccccc2NC1c1ccc(OC)cc1OC (stereo not given) | -12% | 8% | 17 | -9 | 32µM* | 3%
O=S(=O)(NCC[C@@H]1CC[C@H](NS(=O)(=O)c2cccc(F)c2)[C@@H](CO)O1)c1cccc(F)c1 | -19% | -6% | · | · | -7% | -2%
Cc1ccc(Cn2c(=N)c(C(=O)NC3CCCCC3)cc3c(=O)n4ccccc4nc32)cc1 | 5% | 2% | -1 | -44 | 10% | -26%
N=c1c(C(=O)NCC2CCCO2)cc2c(=O)n3ccccc3nc2n1Cc1ccc(Cl)cc1 (stereo not given) | -11% | 1% | -45 | -131* | -3% | 9%
Cc1onc(-c2ccccc2)c1C(=O)Nc1ccc(Cl)c(S(=O)(=O)N2CCOCC2)c1 | -6% | 16% | -2 | -14 | -11% | 19%
CCCCNc1c(-c2ccc(SC3CCCCC3)cc2)nc2ccccn12 | ? | -9% | ? | -81* | -20% | 13%
O=C(Cc1ccccc1Cl)Nc1ccc(S(=O)(=O)Nc2nccs2)cc1 | -23% | 2% | 8 | 1 | 1µM* | -9%
CCCCCCCCN1C(=O)[C@H](CC(=O)NCCc2ccccc2OC)C[C@@]2(C(=O)OC)CC(C)(C)CC=C12 | -1% | -8% | · | · | ? | -3%
NC(=O)[C@H]1CC2(CC(c3cccc(NC(=O)COc4ccc(Cl)cc4)c3)=NO2)CN1C(=O)c1ccc(Cl)cc1 (stereo not given in full) | -23% | -2% | -43 | -91* | -1% | 22%
O=C1CSC(c2ccc(Cl)cc2Cl)N1c1ccccn1 (stereo not given) | -14% | 10% | -2 | 12 | 18µM* | 23%
COc1cc(C)ccc1OCC(=O)NC1CCCCCC1 | -13% | 2% | 1 | -15 | 1% | 6%
N=C1/C(=C\c2coc3ccc(O)cc3c2=O)C(=O)N=C2SC=CN12 | 116% | 89µM* | -4 | -2 | 236% | 63µM*
CN(C)/C=C1\C=C2C(=O)c3ccccc3N2C1=O | -37% | ? | -22 | 10 | 418% | 35µM*
Cn1c(COc2ccccc2)nnc1SCC(=O)c1cccc([N+](=O)[O-])c1 | 2% | 0% | -6 | -92* | 0% | 7%
CCN(CC)C(=O)C1=C(C)N(CCC2=CCCCC2)C(=O)C(CC(=O)NC(c2ccccc2)c2ccccc2)C1 (stereo not given) | -7% | 0% | -88* | -15 | -8% | 9%
CCCCN1C(=O)C(CC(=O)NCc2cccc3ccccc23)CC(C(=O)N(C)C)=C1C (stereo not given) | 4% | -9% | 7 | -91* | -1% | 5%
COc1ccc(C)cc1NC(=O)c1ccccc1NS(=O)(=O)c1ccc(Cl)s1 | -14% | -8% | 1 | -4 | 32µM* | 2%
COc1cc(NC(=O)c2ccc3c(SCC(=O)O)c4c(nc3c2)CCC4)cc(OC)c1OC | -28% | 10% | -25 | 0 | -12% | 2%
CCN(CC)C(=O)C1=C(C)N(Cc2ccc(F)cc2)C(=O)C(CC(=O)NCCCN(C)C)C1 (stereo not given) | 5% | 1% | -12 | -12 | 4% | 12%
Cc1c(NS(=O)(=O)c2ccc(NCCN3CCOCC3)c([N+](=O)[O-])c2)c(=O)n(-c2ccccc2)n1C | 11% | 10% | ? | 3 | 2% | 2%
SMILES | EPAC1 antagonist | EPAC1 agonist | KCNH2 WT inh | KCNH2 3.1 inh | EPAC2 antag | EPAC2 agonist
COc1ccc(OCCn2cc(/C=N/NC(=O)c3ccncc3)c3ccccc32)cc1 | -8% | 7% | 2 | 0 | -1% | 4%
COc1cccc(NC(=O)CSc2nnc(-c3ccoc3C)n2-c2ccccc2)c1 | -26% | 2% | -41 | -16 | -4% | 2%
CCN1CCN(c2ccc(S(=O)(=O)N3CCCCC3)cc2NC(=O)c2ccc(OC(F)F)cc2)CC1 | -6% | 4% | -20 | ? | -2% | 5%
CCN(Cc1ccccc1)c1ccc(N=Nc2nn(C)c(C)c2[N+](=O)[O-])cc1 | ? | -3% | 1 | -1 | -5% | 6%
Cc1cccc(N(C)S(=O)(=O)c2ccc3c(c2)C(C)(C)C(=O)N3C)c1 | -16% | 1% | 4 | -2 | -24% | 3%
O=C(N/N=C/c1sc(N2CCOCC2)nc1-c1ccccc1)c1ccccc1F | -14% | 1% | 0 | -4 | -28% | 5%
CCc1cc(SC#N)cc(C)c1N | -12% | 0% | 12 | -74* | 3% | 6%
Cc1cc(NC(=O)CCCN2C(=O)c3cccnc3C2=O)no1 | -10% | 5% | -8 | 10 | -1% | 11%
CC1CCCCN1S(=O)(=O)c1ccc(N(C(=O)c2cnccn2)C(C(=O)NC2CCCC2)c2cccs2)cc1 (stereo not given) | -4% | 9% | 13 | 2 | -4% | 9%
CCN1C(=O)C(CC(=O)Nc2ccc(OC)cc2)N(CCCN2CCN(c3ccc(F)cc3)CC2)C1=S (stereo not given) | -25% | -4% | -76* | -83* | -1% | -2%
Nn1c(SCc2cccc(Br)c2)nnc1-c1cccnc1 | 8% | 9% | -1 | -99* | -8% | 12%
CN1/C(=C\C=C2/SC(=S)N(CC(=O)O)C2=O)C(C)(C)c2ccccc21 | 1% | 63µM* | 8 | -6 | 47% | 112µM*
CC1(C)CC(=O)C2=C(C1)N(c1ccc(F)cc1)C(=O)C2(O)C(F)(F)F (stereo not given) | -20% | 0% | 7 | -120* | 0% | 3%
Nc1c(C(=O)C2CC2)sc2nc(-c3cccs3)cc(C(F)(F)F)c12 | -4% | 27% | -39 | · | 219% | 112µM*
O=C(Nc1ccccc1)N1CCc2c([nH]c3ccccc23)C1C(F)(F)F (stereo not given) | -7% | 14% | -2 | -15 | ? | 0%
CCOC(=O)c1ccccc1NC(=O)COC(=O)CC1CCCCC1 | -1% | -12% | -2 | 0 | -5% | 1%
Nc1ccc(-c2nc3ccc(N)cc3[nH]2)cc1 | ? | 13% | -12 | -1 | 0% | 13%
COc1ccc(-n2c(C)cc(C(=O)CCl)c2C)cc1 | -30% | 8% | -10 | -4 | 7.9µM* | 11%
